Reference: the supplement of paper PMC6555819

Key:
Assay in all cases: PBM binding z-score (relative to random genomic background probes); higher = stronger binding; sequences stand for … in GC…GCGATTGACAGCGTAGAATGAAGG
[1] = test system: FXR:RXRa (NR concentration 270 nM, RXRa partner concentration 90 nM)
Summary of the method: (§1)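 Scanned fluorescence from custom Agilent 4×180K protein-binding microarrays was regression-normalized. Binding z-scores use random background probes as reference. Ligand-free nuclear receptor dimers were incubated on the arrays for 1 h and detected with antibodies against each partner (one per run).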

[2] = test system: LXRa:RXRa (NR concentration 270 nM, RXRa partner concentration 90 nM)
Summary of the method: as §1

[3] = test system: LXRa homodimer (NR concentration 270 nM)
Summary of the method: as §1

[4] = test system: LXRb homodimer (NR concentration 270 nM)
Summary of the method: as §1

[5] = test system: PPARa:RXRa (NR concentration 270 nM, RXRa partner concentration 90 nM)
Summary of the method: as §1

[6] = test system: PPARg:RXRa (NR concentration 180 nM, RXRa partner concentration 90 nM)
Summary of the method: as §1

[7] = test system: PPARg:RXRa 270nM:90nM, anti-RXR (NR concentration 270 nM, RXRa partner concentration 90 nM)
Summary of the method: as §1

[8] = test system: PPARg:RXRa 30nM:10nM, anti-RXR (NR concentration 30 nM, RXRa partner concentration 10 nM)
Summary of the method: as §1

[9] = test system: PPARg:RXRa 90nM:30nM, anti-RXR (NR concentration 90 nM, RXRa partner concentration 30 nM)
Summary of the method: as §1

## CCTAGTTGGTCAGGAAGTCACACACCGGATATGA
[1]
  PBM binding z-score: 0.197
[2]
  PBM binding z-score: 0.331
[3]
  PBM binding z-score: 0.553
[4]
  PBM binding z-score: 0.257
[5]
  PBM binding z-score: 0.239
[6]
  PBM binding z-score: 0.696
[7]
  PBM binding z-score: 0.592
[8]
  PBM binding z-score: 0.308
[9]
  PBM binding z-score: 0.322

## AGAGTGAGGTTACCAAAGATCAGGGAAACGCTTG
[1]
  PBM binding z-score: 2.09
[2]
  PBM binding z-score: 6.39
[3]
  PBM binding z-score: 0.104
[4]
  PBM binding z-score: 0.461
[5]
  PBM binding z-score: 3.01
[6]
  PBM binding z-score: 1.54
[7]
  PBM binding z-score: 1.63
[8]
  PBM binding z-score: 0.448
[9]
  PBM binding z-score: 1.15

## TATACAGGATCAAAGGCCAGAGTACGAATGTCGA
[1]
  PBM binding z-score: 0.361
[2]
  PBM binding z-score: 0.271
[3]
  PBM binding z-score: -0.0452
[4]
  PBM binding z-score: 0.483
[5]
  PBM binding z-score: 1.33
[6]
  PBM binding z-score: 2.37
[7]
  PBM binding z-score: 3.11
[8]
  PBM binding z-score: 1.85
[9]
  PBM binding z-score: 2.92

## ATATGTAGGTTACCGGGTCATTCAGTTTGCGCAT
[1]
  PBM binding z-score: 3.18
[2]
  PBM binding z-score: 3.3
[3]
  PBM binding z-score: 1.31
[4]
  PBM binding z-score: 0.869
[5]
  PBM binding z-score: 5.44
[6]
  PBM binding z-score: 8.51
[7]
  PBM binding z-score: 7.05
[8]
  PBM binding z-score: 4.85
[9]
  PBM binding z-score: 6.88

## ACTCGGGGGACAAAGGTCAGAGCTACGCCAGTGA
[1]
  PBM binding z-score: 5.78
[2]
  PBM binding z-score: 5.7
[3]
  PBM binding z-score: 2.14
[4]
  PBM binding z-score: 5.96
[5]
  PBM binding z-score: 6.14
[6]
  PBM binding z-score: 9.31
[7]
  PBM binding z-score: 8.33
[8]
  PBM binding z-score: 8.12
[9]
  PBM binding z-score: 9.68

## CGTCAAAGTTCAAGGTAATGTAACAGAAAGCAGC
[1]
  PBM binding z-score: 5.9
[2]
  PBM binding z-score: 5.34
[3]
  PBM binding z-score: 2.54
[4]
  PBM binding z-score: 1
[5]
  PBM binding z-score: 4.74
[6]
  PBM binding z-score: 4.21
[7]
  PBM binding z-score: 5.13
[8]
  PBM binding z-score: 2.14
[9]
  PBM binding z-score: 3.68

## CCTACAGGGCCAAGGTCATTGATCAGTCAAAGCA
[1]
  PBM binding z-score: 3.24
[2]
  PBM binding z-score: 3.38
[3]
  PBM binding z-score: 0.911
[4]
  PBM binding z-score: -0.2
[5]
  PBM binding z-score: 3.78
[6]
  PBM binding z-score: 2.72
[7]
  PBM binding z-score: 3.94
[8]
  PBM binding z-score: 1.45
[9]
  PBM binding z-score: 3.32

## CGTCCAAGGTCAAAGGTCAGCGAAGAGATGACGG
[1]
  PBM binding z-score: 8.78
[2]
  PBM binding z-score: 7.06
[3]
  PBM binding z-score: 3.38
[4]
  PBM binding z-score: 1.66
[5]
  PBM binding z-score: 7.31
[6]
  PBM binding z-score: 11
[7]
  PBM binding z-score: 8.69
[8]
  PBM binding z-score: 8.19
[9]
  PBM binding z-score: 9.49

## ATCGAAAGGTCGTGAAGTGAGTATACAGAAAGGC
[1]
  PBM binding z-score: 4.52
[2]
  PBM binding z-score: 3.75
[3]
  PBM binding z-score: 0.493
[4]
  PBM binding z-score: 0.774
[5]
  PBM binding z-score: 4.76
[6]
  PBM binding z-score: 3.21
[7]
  PBM binding z-score: 3.51
[8]
  PBM binding z-score: 1.42
[9]
  PBM binding z-score: 2.63

## CTCGAAAGGGCGTGCTCAGGTGAGTATACCAAAC
[1]
  PBM binding z-score: 0.538
[2]
  PBM binding z-score: 0.109
[3]
  PBM binding z-score: -0.329
[4]
  PBM binding z-score: -0.824
[5]
  PBM binding z-score: 0.533
[6]
  PBM binding z-score: -0.312
[7]
  PBM binding z-score: 0.0309
[8]
  PBM binding z-score: -0.439
[9]
  PBM binding z-score: -0.22

## ACTCGGAGGACAAAGGTCAGAACTACGCCAGTGA
[1]
  PBM binding z-score: 3.87
[2]
  PBM binding z-score: 4.07
[3]
  PBM binding z-score: 1.47
[4]
  PBM binding z-score: 1.03
[5]
  PBM binding z-score: 4.61
[6]
  PBM binding z-score: 7.34
[7]
  PBM binding z-score: 7.11
[8]
  PBM binding z-score: 4.87
[9]
  PBM binding z-score: 7.69

## TAGCCTCGGTCATTCAGGGGCCAGTATAGAAAGC
[1]
  PBM binding z-score: 1.19
[2]
  PBM binding z-score: 1.14
[3]
  PBM binding z-score: 0.485
[4]
  PBM binding z-score: 0.157
[5]
  PBM binding z-score: 0.242
[6]
  PBM binding z-score: -0.061
[7]
  PBM binding z-score: -0.248
[8]
  PBM binding z-score: -0.569
[9]
  PBM binding z-score: -0.514

## CCTAGTGGGTCAGGAGGTCACACACCGGATATGA
[1]
  PBM binding z-score: 4.27
[2]
  PBM binding z-score: 4.06
[3]
  PBM binding z-score: 1.62
[4]
  PBM binding z-score: 0.0765
[5]
  PBM binding z-score: 5.31
[6]
  PBM binding z-score: 7.91
[7]
  PBM binding z-score: 6.77
[8]
  PBM binding z-score: 4.29
[9]
  PBM binding z-score: 6.31

## CCTTACGGGTCACTCAAGGTTATAGCATCGGAGT
[1]
  PBM binding z-score: 5.96
[2]
  PBM binding z-score: 7.83
[3]
  PBM binding z-score: 3.32
[4]
  PBM binding z-score: -0.133
[5]
  PBM binding z-score: 4.73
[6]
  PBM binding z-score: 3.97
[7]
  PBM binding z-score: 4.48
[8]
  PBM binding z-score: 1.55
[9]
  PBM binding z-score: 3.36

## CCTTACGGGTCACTTACAGGTTATAGCATTTGGA
[1]
  PBM binding z-score: 4.84
[2]
  PBM binding z-score: 4.49
[3]
  PBM binding z-score: 0.907
[4]
  PBM binding z-score: 0.66
[5]
  PBM binding z-score: 4.62
[6]
  PBM binding z-score: 3.07
[7]
  PBM binding z-score: 3.73
[8]
  PBM binding z-score: 1.27
[9]
  PBM binding z-score: 2.84
